# Molecular target: Solute carrier family 2, facilitated glucose transporter member 1 (Homo sapiens) (UniProt P11166)
# Test: ST_JUDE_LEISH: Cytotoxicity at 2uM final concentration against transgenic Leishmania Mexicana promastigotes LmGLUT1 that are glucose transport deficient and complemented with the human glucose transporter GLUT1. Activity is measured by DNA content using SYBR green in vitro
# Type: functional
# Solute carrier family 2, facilitated glucose transporter member 1 (Homo sapiens), sequence (P11166 whole entry): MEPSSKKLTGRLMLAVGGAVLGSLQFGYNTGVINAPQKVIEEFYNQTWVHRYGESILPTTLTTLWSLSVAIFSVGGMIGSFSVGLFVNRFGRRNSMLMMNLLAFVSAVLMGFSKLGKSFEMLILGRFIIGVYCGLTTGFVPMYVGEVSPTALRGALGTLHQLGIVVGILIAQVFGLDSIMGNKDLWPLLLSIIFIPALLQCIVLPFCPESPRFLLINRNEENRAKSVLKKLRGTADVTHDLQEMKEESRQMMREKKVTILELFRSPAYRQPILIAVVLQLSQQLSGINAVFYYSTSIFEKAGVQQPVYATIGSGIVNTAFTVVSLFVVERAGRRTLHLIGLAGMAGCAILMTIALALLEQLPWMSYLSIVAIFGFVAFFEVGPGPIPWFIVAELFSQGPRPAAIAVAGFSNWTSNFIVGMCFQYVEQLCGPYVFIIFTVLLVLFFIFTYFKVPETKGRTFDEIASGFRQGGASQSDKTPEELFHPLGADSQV
row,SMILES,inhibition [%]
1,CC(=O)Nc1ncc(C(=O)Nc2cccc(-c3ccc(-c4nc5cc(C(F)(F)F)ccc5[nH]4)s3)c2)s1,3.37
2,CCOc1c(C)cc(C(F)(F)F)cc1CNCCCNc1cc(=O)c2ccccc2[nH]1,5.27
3,Cc1csc2nc(-c3ccccn3)nc(Nc3ccc4ncsc4c3)c12,0.73
4,O=C(Nc1ccc(Br)cc1)N1CCC(n2c(-c3ccccc3)nc3cccnc32)CC1,2.24
5,CCCCCCCC1CC(CC(=O)Nc2ccnc3ccc(OC)cc23)CN1 (stereo not given),1.6
6,Cc1cccc(NC(=S)NC2CCN(CCCCCNC(=O)/C=C/c3ccc(Cl)c(Cl)c3)CC2)c1,0.27
7,COc1ccc(CN2CCC(CN3CC4(OC3=O)c3ccccc3-c3ccccc34)C2)c(O)c1 (stereo not given),10.8
8,Fc1ccc2[nH]c(-c3ccc(-c4cccc(CN5CCC(CCN6CCCCC6)CC5)c4)cc3)nc2c1,2.93
9,O=C(/C=C/c1cc(C(F)(F)F)ccc1F)NCCCCCN1CCC(c2c[nH]c3ccccc23)CC1,0.77
10,OC(CNCc1ccccc1OCc1ccccc1)c1cccc(Br)c1 (stereo not given),4.31
11,COc1c(CNCCCCCCNCc2c(OC)c(OC)c3ccccc3c2OC)c(OC)c2ccccc2c1OC,67.6
12,COc1ccc(Nc2nccc(-c3cccc(NC(=O)c4cc5cc(F)ccc5[nH]4)c3)n2)cc1,3.61
13,CCC(CC(C)C(=O)O)=C(c1ccccc1)c1ccccc1 (stereo not given),-0.78
14,Cc1cccc2nc(-c3ccc(-c4cccc(CN5CCCC(N)C5)c4)s3)[nH]c12 (stereo not given),12.7
15,Cc1cnc(Nc2cccnc2)nc1Nc1ccccc1C(=O)NC(C)C,1.01
16,Nc1nc(Nc2ccc(Cl)cc2)nc2ccccc12,14
17,Cc1csc(-c2nc(NCc3cccnc3)ncc2-c2ccsc2)n1,2.02
18,CCCCCN1CCCC1CNS(=O)(=O)c1cccc(C(=O)Nc2cccc(C#N)c2)c1 (stereo not given),2.62
19,Cn1cccc1CCNCc1ccc(-c2cccc(-c3nc4ccccc4[nH]3)c2)cc1,3.79
20,Nc1ccc(-c2ccc(NC(=O)Nc3cc(C(F)(F)F)ccc3F)cc2)cn1,7.37

row,SMILES,inhibition [%]
1,CCOc1cc(C)ccc1C1CCN(CCCCNC(=O)c2cccc(-c3ccc(C(F)(F)F)cc3)c2)CC1,1.54
2,C#Cc1cccc(NC(=O)[C@H](CC2CCCCC2)Nc2ccc(C#N)c3ccccc23)c1,2.22
3,Cc1cccc2nc(-c3ccc(-c4ccc(C(=O)NCCN5CCCC5)cc4)s3)[nH]c12,1.13
4,O=C(Nc1ccc(C(F)(F)F)cc1)NC1CCN(c2ccnc3ccccc23)CC1,4.74
5,CC(C)(C(=O)NCCC1CCN(CCCCCNC(=O)/C=C/c2ccc(Cl)c(Cl)c2)CC1)c1ccc(Cl)cc1,5.49
6,Cc1ccc(O)cc1C[C@@H]1C(=O)CC[C@@]2(C)[C@H]1CC[C@]2(C)O,-1.27
7,CCC(C)NC(=O)CN1CN(c2ccccc2)C2(CCN(C(=O)c3ccc(-c4ccccc4)cc3)CC2)C1=O (stereo not given),8.23
8,NC1CCCN(Cc2cccc(-c3ccc(-c4nc5cc(C(F)(F)F)ccc5[nH]4)cc3)c2)C1 (stereo not given),2.3
9,COc1ccc(C(=O)Nc2ccc3oc(-c4ccc(C(F)(F)F)cc4)cc3c2)cc1CCCN(C)C,1.78
10,CCOc1ccc2ccccc2c1CNCCCCCCNCc1c(OCC)ccc2ccccc12,7.3
11,CN(CCCCNC(=O)c1ccc(-c2ccccc2)cc1)C1CCc2c(O)cccc2C1 (stereo not given),2.79
12,CO/C(=C\C=C\c1cc2cc(Cl)c(Cl)cc2[nH]1)C(=O)NCCCN1CCN(c2cccc(OC)c2)CC1,8.59
13,N=C(N)Nc1nc(-c2cc(NC(=O)C(F)(F)F)cc([N+](=O)[O-])c2)cs1,0.23
14,COc1ccc(CCN(C)CCOc2ccc(NC(=O)c3cccc4c(=O)c5cc(SC)ccc5[nH]c34)cc2)cc1OC,9.29
15,CCN(CC)CCN(Cc1ccc(-c2ccc(C(F)(F)F)cc2)cc1)C(=O)Cn1c(CCc2ccc(F)c(C#N)c2)nc(=O)c2ccccc21,6.73
16,COc1ccccc1CN1CCC(NC(=O)c2ccc(-c3ccc(N(C)C)cc3)s2)CC1,9.96
17,Oc1cc(-c2nc(C3(CNCc4ccc(Cl)cc4)CCCCC3)[nH]c2-c2ccncc2)ccc1Cl,4.11
18,CCCN(CCC)CCCNc1ccc(C(=O)Nc2ccc(C(C)C)cc2)cc1[N+](=O)[O-],32.7
19,COc1ccc(-c2cnc3ccc(NC4CCC(O)CC4)nn23)cn1 (stereo not given),2.52
20,CC(C)(Oc1c(C2CCN(CCCCNC(=O)c3ccc(-c4ccc(Cl)cc4)cc3)CC2)ccc2c1CCCC2)C(N)=O,-2.15

# — ChEMBL document CHEMBL3433997, “St. Jude Leishmania screening dataset” (2016)
